# Screening data deposited in PubChem by The Scripps Research Institute Molecular Screening Center.
# TEAD-YAP block = TEAD-YAP interaction inhibition, primary screen, TEAD-YAP interaction inhibitor project, luminescence, HEK-TIYL cells | TEAD-Gal4/YAP UAS-luciferase luminescence | inhibition, % at 9.12 µM | actives 1.4% (n = 640,000); in the data active = inhibition above about 32%;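 also: 0% = median of test compound wells and 100% = reference inhibitor wells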
# MITF primary = MITF inhibitors, primary screen, biochemical, AlphaScreen, human; AlphaScreen MITF homodimerization, bead proximity signal; inhibition, % at 2.6 µM; actives 0.91% (n = 650,000); AID 1259374, 2018; in the data active = inhibition above about 50%;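 also: 0% = vehicle wells with protein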
# GPR151 ag = activators of human GPR151, primary screen, cell-based, PathHunter beta-arrestin, luminescence; activation, % at 11.2 µM; PathHunter beta-arrestin GPR151 cells; actives 1% (n = 650,000); AID 1508602, 2020; G-protein coupled receptor 151 (Homo sapiens), Q8TDV0; in the data active = activation above about 4.9%;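 also: 0% = median of compound wells and 100% = cells with positive control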
# FBW7 activator = FBW7 E3 ligase activators, primary screen, biochemical, AlphaScreen, human | AID 1259310, 2017 | F-box/WD repeat-containing protein 7 (Homo sapiens), Q969H0 | actives 0.13% (n = 650,000) | normalized activity (activation), % at 26.1 µM | AlphaScreen FBW7–phospho-cyclin E peptide binding, activator screen; in the data active = normalized activity above about 1.9%;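 also: purified mutant Fbw7 with reduced substrate affinity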
# Target sequence (Q969H0 whole entry, looked up): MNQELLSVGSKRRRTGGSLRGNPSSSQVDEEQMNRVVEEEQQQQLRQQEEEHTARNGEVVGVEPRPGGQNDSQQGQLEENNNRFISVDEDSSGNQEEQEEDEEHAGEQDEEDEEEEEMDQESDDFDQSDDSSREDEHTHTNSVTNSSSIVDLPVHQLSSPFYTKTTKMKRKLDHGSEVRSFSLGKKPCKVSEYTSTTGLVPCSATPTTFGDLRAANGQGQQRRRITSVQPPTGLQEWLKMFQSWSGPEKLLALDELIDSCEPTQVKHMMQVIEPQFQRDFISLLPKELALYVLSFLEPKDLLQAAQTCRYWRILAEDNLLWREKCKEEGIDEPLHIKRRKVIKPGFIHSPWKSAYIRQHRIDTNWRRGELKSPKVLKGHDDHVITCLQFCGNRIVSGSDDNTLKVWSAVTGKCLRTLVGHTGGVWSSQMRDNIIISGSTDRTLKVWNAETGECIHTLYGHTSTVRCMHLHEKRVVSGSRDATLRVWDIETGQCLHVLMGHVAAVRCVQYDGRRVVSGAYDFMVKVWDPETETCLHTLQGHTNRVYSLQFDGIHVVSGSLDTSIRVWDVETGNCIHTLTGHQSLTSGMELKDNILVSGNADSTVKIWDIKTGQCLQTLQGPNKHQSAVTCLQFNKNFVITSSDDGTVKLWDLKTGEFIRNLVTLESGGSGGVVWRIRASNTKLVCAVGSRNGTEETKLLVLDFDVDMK
# MITF confirm = MITF inhibitors, retest of hits, confirmation, biochemical, AlphaScreen, triplicate | actives 16% (n = 4,700) | shares compounds with MITF primary | AlphaScreen MITF homodimerization, biotin/His-MITF beads | inhibition, % at 2.6 µM;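 active = inhibition above a cutoff derived from the DMSO control wells, cut at about 28% in these data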;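 also: 0% = MITF dimer wells with DMSO only; inhibitors lower the bead chemiluminescence by keeping MITF from dimerizing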
# AS interf DR = AlphaScreen optical interference compounds, dose response, counter-screen, biochemical, HTS; shares compounds with MITF primary; AlphaScreen optical interference counterscreen, cell-free; IC50, µM; actives 6% (n = 480); AID 1259373, 2018; call rule not given here
# AS interf ctr = AlphaScreen optical interference compounds, counter-screen for MITF inhibitor project, biochemical, triplicate | shares compounds with MITF primary | actives 7.6% (n = 4,700) | LysRS AlphaScreen counterscreen, signal interference | inhibition, % at 2.6 µM | AID 1259376, 2018;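 active = inhibition above a cutoff derived from the DMSO control wells, cut at about 30% in these data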
# * marks the source's active call; other numbers are inactive results; x = no result given. The list is not random: actives were taken first. Their share in the collection is about 3.4%.
SMILES,TEAD-YAP block,MITF primary,GPR151 ag,FBW7 activator,MITF confirm,AS interf ctr,others
COc1ccc(OC)c(CN2CCN(Cc3cccc(Br)c3)CC2)c1,0.4,59.0*,-0.4,-0.2,17.7,17.5,
Cc1ccc2nc(CN(C)Cc3nccs3)nc(N)c2c1,-24.9,65.3*,1.0,-0.2,39.6*,100.2*,
O=c1c2sc(=S)n(Cc3ccccc3)c2nc(SCc2ccc(Cl)cc2)n1-c1cccc(Cl)c1,4.0,9.4,-2.2,0.3,x,x,
CCC(C)C(=O)NCc1nnc2n1CCN(C/C=C/c1ccco1)CC2 (centres undefined),7.1,59.6*,1.4,0.0,77.2*,-8.0,AS interf DR=>6.48
COc1cc(/C=C2/NC(=O)NC2=O)c(Br)cc1O,9.5,-2.2,0.4,0.0,x,x,
CCc1ccc(OCC(=O)Nc2ncc(S(=O)(=O)c3ccc([N+](=O)[O-])cc3)s2)cc1,3.0,20.8,-1.4,0.1,x,x,
C/C(=N\Nc1ccc(C(F)(F)F)cn1)c1ccc(O)cc1,-0.5,-7.8,-0.1,0.0,x,x,
CN1CCCC1=NCCn1cnc2c1c(=O)n(C)c(=O)n2C,8.8,6.0,0.7,0.2,x,x,
O=C(NCCSc1ccccc1)c1cccnc1,-37.8,77.2*,-0.4,0.2,-0.6,-2.8,
CCOc1ccccc1CN1CCC(N2CCN(c3ccccc3)CC2)CC1,3.8,48.5,-1.2,0.2,x,x,
COc1ccc(C2SCC(C(=O)O)N2C(C)=O)cc1OC (centres undefined),-2.1,50.6*,-0.1,0.0,10.5,14.4,
COc1ccc(Cc2nnc(C(=O)NCCCO)o2)cc1OC,1.0,-3.2,1.1,-0.1,x,x,
Cc1cccc(Cc2nnc(CCC(=O)NCc3ccc(Cl)cc3)o2)c1,-19.4,-5.4,1.7,-0.1,x,x,
Cc1cc(C)cc(NCc2ccc3c(c2)OCO3)c1,3.0,67.3*,-0.4,0.0,15.9,10.5,
COC(=O)C1=C(N)N(c2ccccc2F)C2=C(C(=O)CC(C)(C)C2)C1c1ccc2c(c1)OCO2 (centres undefined),-1.8,-19.4,0.0,0.0,x,x,
O=C1CC(N2CCN(S(=O)(=O)c3ccccc3F)CC2)C(=O)N1c1ccccc1F (centres undefined),1.2,79.5*,-0.9,-0.3,-14.2,4.0,
CC(=O)N1CCc2cc(Br)cc(S(=O)(=O)N3CCCCC3CCO)c21 (centres undefined),3.0,22.2,-1.4,0.1,x,x,
OCCNCCOc1cccc2ccccc12,-2.0,50.8*,-1.7,0.5,-0.3,21.0,
CCS(=O)(=O)N1CCN(Cc2cc(OC)c(OC)c(OC)c2)CC1,4.3,51.8*,1.8,0.0,7.0,14.0,
Cc1cc2ncn(Cc3noc(-c4ccco4)n3)c2cc1C,-19.1,55.0*,0.6,-0.3,33.2*,-4.6,AS interf DR=>6.48
O=C(Cn1c(=O)oc2ccccc21)N1CCC(Cn2cnc3ccccc32)CC1,4.2,53.3*,0.7,-0.3,11.1,13.6,
O=C(/C=C/c1cccs1)N1CCC(Cn2cnc3ccccc32)CC1,4.1,64.9*,0.9,-0.2,9.1,10.0,
O=C(c1ccccc1F)N1CCN(Cc2ccccc2Br)CC1,1.1,54.1*,-0.3,-0.1,9.1,13.5,
O=C(Nc1cc([N+](=O)[O-])ccc1C(=O)NCCc1ccccc1)c1ccccc1,-22.9,66.9*,0.0,-0.1,7.0,12.9,
O=C1N[C@@H](COCc2ccccc2)C(=O)N2CCN(C(=O)OCc3ccccc3)C[C@H]12,3.4,-8.1,0.5,-0.4,x,x,
SMILES,TEAD-YAP block,MITF primary,GPR151 ag,FBW7 activator,MITF confirm,AS interf ctr,others
CCOc1c(Br)cc(C(=O)NNC(=O)c2ccc3c(c2)OCO3)cc1OC,-11.2,-13.6,0.4,-0.1,x,x,
COCCCNC(=O)/C(C#N)=C/c1ccc(OCC(=O)O)c(OC)c1,9.7,61.7*,-0.3,-0.3,34.7*,-8.1,AS interf DR=>6.48
O=C(N1CCN(c2ccccc2)CC1)C12CC3CC(CC(O)(C3)C1)C2,-7.1,5.2,-1.7,0.1,x,x,
O=C(COc1ccccc1)Nc1ccc(NC(=O)c2cccs2)cc1,-0.6,51.2*,0.6,-0.2,-15.9,0.7,
CCN(CC)C(=O)c1sc(NC(=O)c2ccco2)c(C(=O)OC(C)C)c1C,-4.0,-2.0,1.4,0.0,x,x,
Cc1cc(OCCn2ccnc2)cc(C(C)C)c1,-5.2,57.4*,-0.5,-0.1,5.4,-0.8,
S=c1oc(-c2ccccc2Cl)nn1CN1CCCC1,0.7,8.6,2.1,0.0,x,x,
CCSc1nc(O)cc(=O)n1-c1ccccc1OC,10.5,11.2,-0.6,0.3,x,x,
COCc1cc(C)nc(SCCN(C)C)c1C#N,-4.1,51.2*,0.0,-0.1,11.4,8.4,
CCCS(=O)(=O)N1CCN(CC(=O)c2cccs2)CC1,-0.5,66.6*,2.2,-0.3,7.1,17.7,
CCN(CC)C(=O)C(=O)N1CCN(c2ccccc2F)CC1,4.6,-24.0,-0.5,-0.1,x,x,
Cc1ccn(CCC(=O)N2CCOc3ccc(CN4CCOCC4)cc3C2)n1,8.0,9.8,-1.1,-0.1,x,x,
O=C(O)/C=C/c1ccc([N+](=O)[O-])o1,4.3,60.0*,-0.5,0.1,63.9*,7.0,AS interf DR=>10.6
O=C(CN1CCN(C2CCCCC2)CC1)Nc1ccc(C(=O)N2CCOCC2)cc1,-0.9,56.4*,-0.8,1.1,9.5,13.3,
O=C(Cn1ncc2ccccc21)N1CCC(Cc2ccccc2)CC1,10.7,7.7,-0.5,-0.2,x,x,
COc1cc(C=Nc2ccc(F)cc2)ccc1OC(C)=O,-4.2,4.3,0.9,-0.2,x,x,
CN(CCCN1c2ccccc2CCc2ccccc21)CC(=O)c1ccc(Cl)cc1,-6.3,6.3,-2.1,0.1,x,x,
Cc1cc(C)n(CCCNCC(O)COc2ccc(C(=O)c3ccccc3)cc2)n1 (centres undefined),10.8,59.9*,-0.2,-0.1,-1.6,4.9,
C=CCc1cccc(C)c1OCCN1CCOCC1,-1.6,85.7*,0.0,-0.2,8.2,6.0,
COc1ccc(S(=O)(=O)Oc2cccc(C=C3C(=O)NC(=S)NC3=O)c2)cc1,6.4,4.5,-0.7,0.7,x,x,
CN(C)CCCN(CCCN(C)C)Cc1ccc(F)cc1,3.5,63.7*,1.1,0.3,-9.7,9.8,
CC(C)c1ccccc1OCC(=O)Nc1nccs1,4.1,-1.5,-0.7,-0.1,x,x,
COc1ccc2c(c1)C1NC(=S)N(c3cccc(C)c3)C(C)(O2)C1C(=O)Nc1ccc(C)cc1C (centres undefined),6.0,56.6*,0.6,-0.2,30.8*,20.3,AS interf DR=>5.71
O=C1CCCCC1CNc1cccc(C(F)(F)F)c1 (centres undefined),4.2,74.2*,-1.0,0.0,3.8,17.5,
